In the OligoGym collection:

Target: MARCH9
Assay: pooled miR-30 sensor sort-seq; sequence = guide strand
Conditions: shRNA
Also: reference of the scale not given here.

Row | Sequence | sensor-assay potency score (higher = more potent)
1 | TTGTCCAGCTGGTACCTCCAGC | -0.754
2 | ATTTAGGACCTTCCACTGCTGG | -1.22
3 | TGCATCTCCTCCTATGTCCTTG | -0.947

Target: MAST4
Assay: as above
Conditions: shRNA

Row | Sequence | sensor-assay potency score (higher = more potent)
4 | TTCACATCGGAGAAGCTCCTTG | -0.392
5 | TTGCTTTTCACCAACAGCGGAC | -0.756
6 | TTTGTCCACAGAGTCTTCCTTC | 0.0254
7 | TTTGCTTTTCACCAACAGCGGA | -0.849
8 | TAACTGATGCAACTTCTCCTGG | -0.165
9 | TTTCTTTCGGAGGTAATCGATG | -1.18
10 | TAGGTAGTAAAATTCTTCCGGA | 0.168
11 | TTGCCTATTAAGCTTTTCCGGT | -0.995
12 | TATACTTCAGTGATTTTCCAGG | -0.751
13 | TTGGCCTTCAGCTTGTCGCGGT | 0.119
14 | TTCTGTGCTTTCTAATCGCTGC | 0.164
15 | TTGCTAATCAATTTAATCGTTT | -0.519

Target: MATR3
Assay: as above
Conditions: shRNA

Row | Sequence | sensor-assay potency score (higher = more potent)
16 | TTCTTGTTCTTTACCTTCGGTT | -0.715
17 | TTCGGTTGAACTCTCAGTCTTC | 0.606
18 | TAAGCTTTTTCTTTGCTGCTGC | 0.692
19 | TTTCTCAGACAGGTCAACCTTC | 0.61
20 | TTGAACTCTCAGTCTTCTGGGA | 0.368
21 | TTTCTCACCATCTTCACCGGAC | -0.137
22 | TTGTGTAATAATCCACTGCGGC | -0.905
23 | TTGCTTTTGATCAAACTTCTGA | -0.275
24 | TATACCAACAGGAACATTGGGC | 0.454
25 | TATTCTTTGCAACTTCTTCATT | -0.992
26 | TTCACTTGTATCTTTGTTGGGA | 0.73
27 | TTGATCAAACTTCTGATCTGGC | 0.816

Target: MBD3
Assay: as above
Conditions: shRNA

Row | Sequence | sensor-assay potency score (higher = more potent)
28 | TTGCTCATCAGCATCTTGCCCG | -0.234
29 | ATCTTGCTCATCAGCATCTTGC | -1.63
30 | TCGTCGGTCACCATGAAGGCTT | -0.866
31 | TAATCTTGGTCACCGGCTGCTT | -0.615
32 | ATCAGCATCTTGCCCGTGCGGA | -0.991
33 | TTGAAGATGGACGCCGTCTGGC | -0.445
34 | TCGTCGTCGTCCTCAGCGCAGG | -1.74
35 | TTGGGGAGGTCCATGGTCTTGA | -0.977
36 | TTCTTCTCCCAGAAGAGCTGGC | -0.362
37 | TTGCTGCGGAACTTCTTCCCGC | -0.815
38 | TCGCTCTTGACCTTGTTGCTGG | -0.788
39 | TTGGTAATCTTGGTCACCGGCT | -0.729
